# Experimental data from publication PMC7862700, “An all-to-all approach to the identification of sequence-specific readers for epigenetic DNA modifications on cytosine”.
# Columns and labels:
# Assay in all cases: DAPPL (digital affinity profiling via proximity ligation, sequencing); 10 mM Tris-HCl pH 7.5, 50 mM NaCl, 1 mM DTT, 4% glycerol, room temperature, 30 min; GST-TFs on glutathione beads, 16-mer random dsDNA library, 0.1% formaldehyde crosslink after washing; high values mean tight binding
# [1] = target: T1, FLI1 (Homo sapiens, UniProt Q01543 1-452); conditions: protein: recombinant; tags: N-terminal GST; dsDNA, one strand shown
# T1 sequence: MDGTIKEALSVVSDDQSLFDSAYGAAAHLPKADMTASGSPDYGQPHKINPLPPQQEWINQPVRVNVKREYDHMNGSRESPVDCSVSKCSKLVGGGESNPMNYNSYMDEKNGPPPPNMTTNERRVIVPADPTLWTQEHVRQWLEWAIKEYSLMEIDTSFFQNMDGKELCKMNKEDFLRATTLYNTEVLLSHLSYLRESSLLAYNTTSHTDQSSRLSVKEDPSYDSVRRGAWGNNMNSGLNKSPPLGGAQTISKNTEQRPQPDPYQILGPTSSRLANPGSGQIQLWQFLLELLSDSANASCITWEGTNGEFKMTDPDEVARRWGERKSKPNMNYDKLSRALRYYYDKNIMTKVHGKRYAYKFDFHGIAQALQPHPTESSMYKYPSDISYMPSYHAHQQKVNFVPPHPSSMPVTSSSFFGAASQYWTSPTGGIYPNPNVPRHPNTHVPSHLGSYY
# Summary of the method: (§1)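 Each value of binding signal is a hexamer's read frequency for a factor divided by the same hexamer's frequency in the tag-only sample. Barcoded, bead-captured GST fusions of human transcription factors made in yeast were pooled with that sample and incubated with 200 nmole of a random double-stranded 16-mer DNA library in Tris/NaCl/DTT/glycerol buffer at room temperature for 30 min. Washing, 0.1% formaldehyde crosslinking, proximity ligation, PCR and Illumina NextSeq500 sequencing followed.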
# [2] = target: T2, ELK1 (Homo sapiens, UniProt P19419 1-428); conditions: protein: recombinant; tags: N-terminal GST; dsDNA, one strand shown
# T2 sequence: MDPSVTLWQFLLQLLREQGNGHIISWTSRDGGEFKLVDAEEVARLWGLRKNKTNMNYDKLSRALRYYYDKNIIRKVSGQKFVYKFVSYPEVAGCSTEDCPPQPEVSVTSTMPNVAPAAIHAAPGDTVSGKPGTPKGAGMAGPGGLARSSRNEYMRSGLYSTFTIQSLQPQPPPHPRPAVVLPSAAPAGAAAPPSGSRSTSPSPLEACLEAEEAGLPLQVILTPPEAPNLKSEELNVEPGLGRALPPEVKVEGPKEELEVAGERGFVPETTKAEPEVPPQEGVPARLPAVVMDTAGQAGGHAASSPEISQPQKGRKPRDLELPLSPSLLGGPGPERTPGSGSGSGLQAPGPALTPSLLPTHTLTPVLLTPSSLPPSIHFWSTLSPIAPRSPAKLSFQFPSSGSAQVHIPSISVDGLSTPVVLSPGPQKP
# Summary of the method: as §1
# [3] = target: T3, GABPA (Homo sapiens, UniProt Q06546 1-454); conditions: protein: recombinant; tags: N-terminal GST; dsDNA, one strand shown
# T3 sequence: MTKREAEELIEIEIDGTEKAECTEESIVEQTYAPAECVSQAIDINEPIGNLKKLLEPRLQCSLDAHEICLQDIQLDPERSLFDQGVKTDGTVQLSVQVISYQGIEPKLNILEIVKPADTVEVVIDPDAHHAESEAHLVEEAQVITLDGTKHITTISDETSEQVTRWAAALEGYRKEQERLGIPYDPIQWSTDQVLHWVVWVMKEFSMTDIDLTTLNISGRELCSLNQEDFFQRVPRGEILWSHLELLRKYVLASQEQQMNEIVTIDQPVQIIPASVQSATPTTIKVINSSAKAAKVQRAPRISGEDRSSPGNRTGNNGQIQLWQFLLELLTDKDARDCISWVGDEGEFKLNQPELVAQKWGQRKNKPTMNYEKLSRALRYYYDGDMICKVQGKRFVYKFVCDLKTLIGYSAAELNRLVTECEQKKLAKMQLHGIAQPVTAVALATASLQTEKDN
# Summary of the method: as §1
# [4] = target: T4, ERG (Homo sapiens, UniProt P11308 1-479); conditions: protein: recombinant; tags: N-terminal GST; dsDNA, one strand shown
# T4 sequence: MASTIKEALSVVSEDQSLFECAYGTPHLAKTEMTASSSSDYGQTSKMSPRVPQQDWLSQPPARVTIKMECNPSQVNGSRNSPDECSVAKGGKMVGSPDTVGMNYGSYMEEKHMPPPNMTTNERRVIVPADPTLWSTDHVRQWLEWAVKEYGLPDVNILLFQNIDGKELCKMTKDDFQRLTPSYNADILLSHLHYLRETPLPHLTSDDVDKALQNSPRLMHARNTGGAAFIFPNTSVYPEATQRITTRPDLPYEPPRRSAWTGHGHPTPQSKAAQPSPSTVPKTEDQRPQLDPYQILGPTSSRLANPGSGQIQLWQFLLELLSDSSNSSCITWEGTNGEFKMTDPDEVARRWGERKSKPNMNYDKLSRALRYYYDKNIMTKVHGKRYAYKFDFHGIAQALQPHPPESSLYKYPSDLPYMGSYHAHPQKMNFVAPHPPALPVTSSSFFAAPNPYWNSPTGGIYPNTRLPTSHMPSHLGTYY
# Summary of the method: as §1
# [5] = target: ELF1 (Homo sapiens, UniProt P32519 1-619); conditions: protein: recombinant; tags: N-terminal GST; dsDNA, one strand shown
# Summary of the method: as §1
# [6] = target: T5, EHF (Homo sapiens, UniProt Q9NZC4 1-300); conditions: protein: recombinant; tags: N-terminal GST; dsDNA, one strand shown
# T5 sequence: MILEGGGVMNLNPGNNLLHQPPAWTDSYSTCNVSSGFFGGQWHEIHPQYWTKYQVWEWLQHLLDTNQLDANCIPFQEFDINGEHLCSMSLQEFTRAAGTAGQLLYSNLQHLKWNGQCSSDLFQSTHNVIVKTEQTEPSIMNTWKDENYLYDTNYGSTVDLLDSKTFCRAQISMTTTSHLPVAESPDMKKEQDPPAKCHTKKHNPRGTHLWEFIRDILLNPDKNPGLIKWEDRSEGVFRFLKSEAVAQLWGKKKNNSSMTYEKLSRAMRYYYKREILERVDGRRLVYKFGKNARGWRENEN
# Summary of the method: as §1
# [7] = target: SPI1 (Homo sapiens, UniProt P17947 1-270); conditions: protein: recombinant; tags: N-terminal GST; dsDNA, one strand shown
# Summary of the method: as §1
# [8] = target: T6, ELK3 (Homo sapiens, UniProt P41970 1-407); conditions: protein: recombinant; tags: N-terminal GST; dsDNA, one strand shown
# T6 sequence: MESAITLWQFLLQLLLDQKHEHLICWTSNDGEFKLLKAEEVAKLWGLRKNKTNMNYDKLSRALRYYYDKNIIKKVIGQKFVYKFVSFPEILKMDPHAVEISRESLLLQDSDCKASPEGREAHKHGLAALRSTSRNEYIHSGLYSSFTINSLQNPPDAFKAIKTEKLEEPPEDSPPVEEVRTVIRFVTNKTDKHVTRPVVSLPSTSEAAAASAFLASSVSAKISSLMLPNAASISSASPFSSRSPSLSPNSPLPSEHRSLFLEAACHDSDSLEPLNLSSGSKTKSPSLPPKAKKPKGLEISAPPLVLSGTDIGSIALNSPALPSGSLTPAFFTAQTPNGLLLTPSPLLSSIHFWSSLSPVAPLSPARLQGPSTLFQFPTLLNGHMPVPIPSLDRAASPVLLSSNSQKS
# Summary of the method: as §1
# [9] = target: T7, FEV (Homo sapiens, UniProt Q99581 1-238); conditions: protein: recombinant; tags: N-terminal GST; dsDNA, one strand shown
# T7 sequence: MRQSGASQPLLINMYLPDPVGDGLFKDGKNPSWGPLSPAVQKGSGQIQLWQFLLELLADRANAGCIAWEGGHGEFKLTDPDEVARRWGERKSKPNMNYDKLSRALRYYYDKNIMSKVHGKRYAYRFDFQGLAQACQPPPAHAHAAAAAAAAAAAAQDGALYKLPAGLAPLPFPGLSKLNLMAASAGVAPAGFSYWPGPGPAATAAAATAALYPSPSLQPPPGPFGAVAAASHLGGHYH
# Summary of the method: as §1
# [10] = target: ETV5 (Homo sapiens, UniProt P41161 1-510); conditions: protein: recombinant; tags: N-terminal GST; dsDNA, one strand shown
# Summary of the method: as §1
# [11] = target: HSF1 (Homo sapiens, UniProt Q00613 1-529); conditions: protein: recombinant; tags: N-terminal GST; chain copies: 3; dsDNA, one strand shown
# Summary of the method: as §1
# [12] = target: T8, SPIC (Homo sapiens, UniProt Q8N5J4 1-248); conditions: protein: recombinant; tags: N-terminal GST; dsDNA, one strand shown
# T8 sequence: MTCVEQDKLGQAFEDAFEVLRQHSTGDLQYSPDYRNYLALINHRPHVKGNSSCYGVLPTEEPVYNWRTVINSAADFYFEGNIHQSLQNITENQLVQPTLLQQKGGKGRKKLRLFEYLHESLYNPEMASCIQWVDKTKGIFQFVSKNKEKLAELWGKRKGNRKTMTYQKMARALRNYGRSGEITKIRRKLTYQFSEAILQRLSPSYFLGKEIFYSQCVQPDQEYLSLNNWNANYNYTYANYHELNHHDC
# Summary of the method: as §1
# [13] = target: ELF4 (Homo sapiens, UniProt Q99607 1-663); conditions: protein: recombinant; tags: N-terminal GST; dsDNA, one strand shown
# Summary of the method: as §1
# [14] = target: T9, ELK4 (Homo sapiens, UniProt P28324-2 1-405); conditions: protein: recombinant; tags: N-terminal GST; dsDNA, one strand shown
# T9 sequence: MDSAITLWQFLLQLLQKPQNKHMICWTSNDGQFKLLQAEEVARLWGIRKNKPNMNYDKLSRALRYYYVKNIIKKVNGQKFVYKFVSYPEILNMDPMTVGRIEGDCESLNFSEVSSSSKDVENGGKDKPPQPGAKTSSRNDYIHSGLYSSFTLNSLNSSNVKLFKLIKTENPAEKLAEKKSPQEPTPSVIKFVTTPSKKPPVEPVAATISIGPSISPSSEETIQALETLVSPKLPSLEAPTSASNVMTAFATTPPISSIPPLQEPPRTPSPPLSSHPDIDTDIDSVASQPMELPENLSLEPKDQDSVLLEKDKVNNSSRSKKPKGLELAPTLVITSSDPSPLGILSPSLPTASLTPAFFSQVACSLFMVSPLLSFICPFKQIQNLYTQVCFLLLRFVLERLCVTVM
# Summary of the method: as §1
# [15] = target: T10, ETV2 (Homo sapiens, UniProt O00321 1-342); conditions: protein: recombinant; tags: N-terminal GST; dsDNA, one strand shown
# T10 sequence: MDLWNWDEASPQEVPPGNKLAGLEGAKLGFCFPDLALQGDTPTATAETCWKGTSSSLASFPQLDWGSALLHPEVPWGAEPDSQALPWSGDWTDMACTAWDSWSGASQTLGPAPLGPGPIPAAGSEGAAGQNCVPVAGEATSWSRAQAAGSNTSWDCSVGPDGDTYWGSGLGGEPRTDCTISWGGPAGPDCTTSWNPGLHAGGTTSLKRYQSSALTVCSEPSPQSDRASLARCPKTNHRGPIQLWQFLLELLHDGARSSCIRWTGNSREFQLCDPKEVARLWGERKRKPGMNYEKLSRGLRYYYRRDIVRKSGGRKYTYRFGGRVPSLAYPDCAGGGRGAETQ
# Summary of the method: as §1
# [16] = target: T11, ELF3 (Homo sapiens, UniProt P78545 1-371); conditions: protein: recombinant; tags: N-terminal GST; dsDNA, one strand shown
# T11 sequence: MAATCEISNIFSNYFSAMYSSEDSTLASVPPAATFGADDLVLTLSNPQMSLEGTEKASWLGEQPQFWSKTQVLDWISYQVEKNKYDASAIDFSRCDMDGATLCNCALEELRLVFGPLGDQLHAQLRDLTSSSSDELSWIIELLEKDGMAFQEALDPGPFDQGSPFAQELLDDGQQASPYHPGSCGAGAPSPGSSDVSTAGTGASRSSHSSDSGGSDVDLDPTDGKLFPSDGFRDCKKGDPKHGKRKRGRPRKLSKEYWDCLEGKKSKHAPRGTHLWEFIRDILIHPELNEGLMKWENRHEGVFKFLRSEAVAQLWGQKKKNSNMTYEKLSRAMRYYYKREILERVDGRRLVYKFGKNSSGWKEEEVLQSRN
# Summary of the method: as §1
# [17] = target: CRX (Homo sapiens, UniProt O43186 1-299); conditions: protein: recombinant; tags: N-terminal GST; dsDNA, one strand shown
# Summary of the method: as §1
# Chain of ELF1 (P32519 whole entry): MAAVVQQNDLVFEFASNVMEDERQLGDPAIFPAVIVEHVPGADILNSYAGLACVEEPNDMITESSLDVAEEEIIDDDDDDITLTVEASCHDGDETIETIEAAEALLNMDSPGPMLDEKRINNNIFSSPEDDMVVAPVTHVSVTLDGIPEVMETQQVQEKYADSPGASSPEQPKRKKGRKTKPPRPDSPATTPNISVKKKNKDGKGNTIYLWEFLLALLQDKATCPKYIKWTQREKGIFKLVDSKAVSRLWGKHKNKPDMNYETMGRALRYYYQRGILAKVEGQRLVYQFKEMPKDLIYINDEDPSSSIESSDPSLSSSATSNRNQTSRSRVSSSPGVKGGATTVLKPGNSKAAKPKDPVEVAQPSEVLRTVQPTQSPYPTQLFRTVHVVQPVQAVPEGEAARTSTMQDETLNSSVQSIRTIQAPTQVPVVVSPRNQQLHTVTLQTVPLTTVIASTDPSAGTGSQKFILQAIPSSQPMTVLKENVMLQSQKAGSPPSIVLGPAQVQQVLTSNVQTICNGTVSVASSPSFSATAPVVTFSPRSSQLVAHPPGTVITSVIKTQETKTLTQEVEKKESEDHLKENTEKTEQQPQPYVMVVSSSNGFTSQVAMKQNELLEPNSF
# Chain of HSF1 (Q00613 whole entry): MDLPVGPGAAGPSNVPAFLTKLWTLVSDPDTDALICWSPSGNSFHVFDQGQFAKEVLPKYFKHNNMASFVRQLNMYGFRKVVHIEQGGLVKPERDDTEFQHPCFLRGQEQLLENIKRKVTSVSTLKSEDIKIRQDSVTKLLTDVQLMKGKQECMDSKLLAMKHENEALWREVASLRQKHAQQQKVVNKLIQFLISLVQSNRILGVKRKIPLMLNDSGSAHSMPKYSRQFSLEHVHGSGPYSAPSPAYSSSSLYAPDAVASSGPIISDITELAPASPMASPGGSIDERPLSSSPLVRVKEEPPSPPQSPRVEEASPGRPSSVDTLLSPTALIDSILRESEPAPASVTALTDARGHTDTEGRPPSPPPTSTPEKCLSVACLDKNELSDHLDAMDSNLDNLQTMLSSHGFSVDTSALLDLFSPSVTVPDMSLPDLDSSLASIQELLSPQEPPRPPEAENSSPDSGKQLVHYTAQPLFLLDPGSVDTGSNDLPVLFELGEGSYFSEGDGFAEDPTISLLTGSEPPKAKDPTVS
# Chain of ETV5 (P41161 whole entry): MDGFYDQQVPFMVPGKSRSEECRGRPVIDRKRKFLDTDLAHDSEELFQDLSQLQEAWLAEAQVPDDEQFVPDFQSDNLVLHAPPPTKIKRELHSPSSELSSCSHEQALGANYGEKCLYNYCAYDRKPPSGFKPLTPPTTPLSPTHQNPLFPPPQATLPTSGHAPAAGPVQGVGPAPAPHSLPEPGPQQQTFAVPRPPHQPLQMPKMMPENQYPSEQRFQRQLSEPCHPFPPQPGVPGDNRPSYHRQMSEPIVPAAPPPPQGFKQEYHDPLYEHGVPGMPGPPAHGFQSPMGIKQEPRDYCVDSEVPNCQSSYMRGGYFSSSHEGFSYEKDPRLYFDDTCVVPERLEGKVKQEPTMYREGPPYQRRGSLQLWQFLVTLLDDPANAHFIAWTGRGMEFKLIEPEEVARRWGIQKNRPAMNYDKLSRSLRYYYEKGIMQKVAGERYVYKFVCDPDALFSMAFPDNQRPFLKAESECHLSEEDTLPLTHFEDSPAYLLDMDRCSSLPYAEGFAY
# Chain of ELF4 (Q99607 whole entry): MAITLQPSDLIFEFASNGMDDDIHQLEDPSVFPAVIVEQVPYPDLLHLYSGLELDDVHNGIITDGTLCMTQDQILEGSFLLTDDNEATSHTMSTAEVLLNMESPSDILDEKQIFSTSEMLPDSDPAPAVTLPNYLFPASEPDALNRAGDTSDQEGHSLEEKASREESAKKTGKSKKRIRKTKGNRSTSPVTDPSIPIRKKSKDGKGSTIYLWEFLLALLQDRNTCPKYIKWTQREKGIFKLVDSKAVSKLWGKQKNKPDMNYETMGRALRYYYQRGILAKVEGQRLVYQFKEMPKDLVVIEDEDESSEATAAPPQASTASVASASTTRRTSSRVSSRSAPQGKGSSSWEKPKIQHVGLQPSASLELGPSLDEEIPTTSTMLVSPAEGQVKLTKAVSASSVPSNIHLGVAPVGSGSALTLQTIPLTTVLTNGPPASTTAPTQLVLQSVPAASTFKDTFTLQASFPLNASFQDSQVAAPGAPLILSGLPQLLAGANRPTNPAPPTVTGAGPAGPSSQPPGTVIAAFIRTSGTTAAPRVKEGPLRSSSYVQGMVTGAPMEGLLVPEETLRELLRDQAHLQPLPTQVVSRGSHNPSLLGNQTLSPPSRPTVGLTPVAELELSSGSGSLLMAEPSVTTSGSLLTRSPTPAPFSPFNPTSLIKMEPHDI
# Chain of CRX (O43186 whole entry): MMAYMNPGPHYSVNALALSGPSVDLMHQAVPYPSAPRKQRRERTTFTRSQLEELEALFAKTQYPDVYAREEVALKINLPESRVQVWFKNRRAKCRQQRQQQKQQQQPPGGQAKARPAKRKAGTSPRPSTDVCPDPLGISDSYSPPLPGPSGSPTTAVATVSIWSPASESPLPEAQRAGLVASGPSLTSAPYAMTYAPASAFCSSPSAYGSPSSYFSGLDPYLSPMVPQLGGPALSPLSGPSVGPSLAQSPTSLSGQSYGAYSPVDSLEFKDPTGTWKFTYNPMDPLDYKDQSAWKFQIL
sequence,measurement,setting,value
TAGAAT,binding signal,[1],"1.1 fold enrichment (6-mer frequency, TF over GST control)"
same,binding signal,[2],"1.06 fold enrichment (6-mer frequency, TF over GST control)"
same,binding signal,[3],"1.03 fold enrichment (6-mer frequency, TF over GST control)"
same,binding signal,[4],"1.03 fold enrichment (6-mer frequency, TF over GST control)"
same,binding signal,[5],"1.1 fold enrichment (6-mer frequency, TF over GST control)"
same,binding signal,[6],"1.01 fold enrichment (6-mer frequency, TF over GST control)"
same,binding signal,[7],"1.15 fold enrichment (6-mer frequency, TF over GST control)"
same,binding signal,[8],"1.15 fold enrichment (6-mer frequency, TF over GST control)"
same,binding signal,[9],"1.04 fold enrichment (6-mer frequency, TF over GST control)"
same,binding signal,[10],"1.03 fold enrichment (6-mer frequency, TF over GST control)"
same,binding signal,[11],"3.07 fold enrichment (6-mer frequency, TF over GST control)"
same,binding signal,[12],"1.04 fold enrichment (6-mer frequency, TF over GST control)"
same,binding signal,[13],"1.13 fold enrichment (6-mer frequency, TF over GST control)"
same,binding signal,[14],"1.14 fold enrichment (6-mer frequency, TF over GST control)"
same,binding signal,[15],"1.06 fold enrichment (6-mer frequency, TF over GST control)"
same,binding signal,[16],"1.19 fold enrichment (6-mer frequency, TF over GST control)"
same,binding signal,[17],"1.83 fold enrichment (6-mer frequency, TF over GST control)"
